According to the supplement of paper PMC11732987, “Enantioselective OTUD7B fragment discovery through chemoproteomics screening and high-throughput optimisation” (Communications Chemistry, 2025):

Experiments:
Test in all cases: log2 ratio of Biotin-Ahx-Ub-VS probe labelling (fragment/DMSO); higher = less target engagement (more negative = stronger competition), active = hit call of the paper (q ≤ 0.05, log2 ratio ≤ -1)
Settings in all cases: compound concentration: 200 uM; treatment time: 3 h
[1] = target: T1, USP19 (UniProt O94966)
T1 sequence (whole entry): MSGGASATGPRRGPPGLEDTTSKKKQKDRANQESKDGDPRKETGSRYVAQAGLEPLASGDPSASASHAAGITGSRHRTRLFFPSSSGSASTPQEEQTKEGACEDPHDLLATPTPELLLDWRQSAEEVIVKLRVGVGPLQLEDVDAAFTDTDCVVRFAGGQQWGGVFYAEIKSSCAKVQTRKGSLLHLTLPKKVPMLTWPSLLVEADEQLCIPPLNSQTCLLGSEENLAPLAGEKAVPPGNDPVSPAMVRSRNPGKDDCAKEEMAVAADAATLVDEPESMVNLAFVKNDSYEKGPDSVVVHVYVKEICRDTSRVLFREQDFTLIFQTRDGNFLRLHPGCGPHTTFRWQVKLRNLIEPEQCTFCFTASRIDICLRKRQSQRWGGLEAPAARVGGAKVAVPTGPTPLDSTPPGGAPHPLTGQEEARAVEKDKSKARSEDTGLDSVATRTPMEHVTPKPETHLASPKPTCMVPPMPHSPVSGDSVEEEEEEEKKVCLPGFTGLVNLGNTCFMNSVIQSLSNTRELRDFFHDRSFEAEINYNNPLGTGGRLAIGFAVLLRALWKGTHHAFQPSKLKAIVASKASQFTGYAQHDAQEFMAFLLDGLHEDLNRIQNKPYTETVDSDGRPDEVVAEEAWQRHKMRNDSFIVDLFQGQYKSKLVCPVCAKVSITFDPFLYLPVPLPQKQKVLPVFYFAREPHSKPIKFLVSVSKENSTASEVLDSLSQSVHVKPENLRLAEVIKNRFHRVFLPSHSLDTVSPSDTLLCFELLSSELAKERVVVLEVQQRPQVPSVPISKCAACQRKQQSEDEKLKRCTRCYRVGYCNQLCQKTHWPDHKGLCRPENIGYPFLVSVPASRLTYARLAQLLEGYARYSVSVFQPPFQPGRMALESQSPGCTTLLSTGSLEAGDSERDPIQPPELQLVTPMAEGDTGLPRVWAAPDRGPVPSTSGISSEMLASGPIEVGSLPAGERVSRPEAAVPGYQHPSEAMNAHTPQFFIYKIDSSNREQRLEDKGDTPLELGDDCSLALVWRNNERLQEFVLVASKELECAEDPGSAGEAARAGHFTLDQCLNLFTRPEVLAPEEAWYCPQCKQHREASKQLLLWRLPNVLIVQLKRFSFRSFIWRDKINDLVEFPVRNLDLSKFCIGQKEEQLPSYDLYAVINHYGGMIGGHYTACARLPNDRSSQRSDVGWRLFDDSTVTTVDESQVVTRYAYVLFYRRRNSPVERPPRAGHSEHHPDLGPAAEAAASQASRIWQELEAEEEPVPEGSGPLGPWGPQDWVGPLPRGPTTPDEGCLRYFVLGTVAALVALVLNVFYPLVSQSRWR
Outline: (§1)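 Triplicate samples of HEK293T lysate, 495 µg each, received fragment at 200 µM or vehicle for 3 h, followed by Biotin-Ahx-Ub-VS (0.5 µM final) for 1 h. After NeutrAvidin enrichment of labelled DUBs and LysC/trypsin digestion, peptides were run by diaPASEF LC-MS/MS. The values are average log2 fragment/vehicle ratios from global-median-normalised Spectronaut label-free quantities, tested by unpaired t-test on proteins having ≥2 unique peptides.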

[2] = target: T2, USP22 (UniProt Q9UPT9)
T2 sequence (whole entry): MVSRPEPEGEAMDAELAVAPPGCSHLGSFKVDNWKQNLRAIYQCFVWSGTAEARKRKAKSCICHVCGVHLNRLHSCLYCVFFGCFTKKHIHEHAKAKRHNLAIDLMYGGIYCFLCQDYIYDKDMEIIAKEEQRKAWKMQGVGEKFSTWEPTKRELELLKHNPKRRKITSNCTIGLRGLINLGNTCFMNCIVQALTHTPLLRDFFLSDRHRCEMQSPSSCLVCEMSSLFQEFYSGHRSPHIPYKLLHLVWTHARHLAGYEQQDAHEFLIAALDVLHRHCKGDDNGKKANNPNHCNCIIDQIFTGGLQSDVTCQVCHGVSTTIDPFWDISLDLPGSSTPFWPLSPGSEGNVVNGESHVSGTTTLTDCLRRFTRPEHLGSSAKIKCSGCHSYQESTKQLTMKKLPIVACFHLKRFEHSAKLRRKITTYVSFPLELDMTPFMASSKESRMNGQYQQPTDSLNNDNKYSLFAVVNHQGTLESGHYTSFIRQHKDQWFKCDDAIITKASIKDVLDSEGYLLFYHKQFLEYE
Outline: as §1

[3] = target: USP24 (UniProt Q9UPU5)
Sequence of USP24 (Q9UPU5 whole entry): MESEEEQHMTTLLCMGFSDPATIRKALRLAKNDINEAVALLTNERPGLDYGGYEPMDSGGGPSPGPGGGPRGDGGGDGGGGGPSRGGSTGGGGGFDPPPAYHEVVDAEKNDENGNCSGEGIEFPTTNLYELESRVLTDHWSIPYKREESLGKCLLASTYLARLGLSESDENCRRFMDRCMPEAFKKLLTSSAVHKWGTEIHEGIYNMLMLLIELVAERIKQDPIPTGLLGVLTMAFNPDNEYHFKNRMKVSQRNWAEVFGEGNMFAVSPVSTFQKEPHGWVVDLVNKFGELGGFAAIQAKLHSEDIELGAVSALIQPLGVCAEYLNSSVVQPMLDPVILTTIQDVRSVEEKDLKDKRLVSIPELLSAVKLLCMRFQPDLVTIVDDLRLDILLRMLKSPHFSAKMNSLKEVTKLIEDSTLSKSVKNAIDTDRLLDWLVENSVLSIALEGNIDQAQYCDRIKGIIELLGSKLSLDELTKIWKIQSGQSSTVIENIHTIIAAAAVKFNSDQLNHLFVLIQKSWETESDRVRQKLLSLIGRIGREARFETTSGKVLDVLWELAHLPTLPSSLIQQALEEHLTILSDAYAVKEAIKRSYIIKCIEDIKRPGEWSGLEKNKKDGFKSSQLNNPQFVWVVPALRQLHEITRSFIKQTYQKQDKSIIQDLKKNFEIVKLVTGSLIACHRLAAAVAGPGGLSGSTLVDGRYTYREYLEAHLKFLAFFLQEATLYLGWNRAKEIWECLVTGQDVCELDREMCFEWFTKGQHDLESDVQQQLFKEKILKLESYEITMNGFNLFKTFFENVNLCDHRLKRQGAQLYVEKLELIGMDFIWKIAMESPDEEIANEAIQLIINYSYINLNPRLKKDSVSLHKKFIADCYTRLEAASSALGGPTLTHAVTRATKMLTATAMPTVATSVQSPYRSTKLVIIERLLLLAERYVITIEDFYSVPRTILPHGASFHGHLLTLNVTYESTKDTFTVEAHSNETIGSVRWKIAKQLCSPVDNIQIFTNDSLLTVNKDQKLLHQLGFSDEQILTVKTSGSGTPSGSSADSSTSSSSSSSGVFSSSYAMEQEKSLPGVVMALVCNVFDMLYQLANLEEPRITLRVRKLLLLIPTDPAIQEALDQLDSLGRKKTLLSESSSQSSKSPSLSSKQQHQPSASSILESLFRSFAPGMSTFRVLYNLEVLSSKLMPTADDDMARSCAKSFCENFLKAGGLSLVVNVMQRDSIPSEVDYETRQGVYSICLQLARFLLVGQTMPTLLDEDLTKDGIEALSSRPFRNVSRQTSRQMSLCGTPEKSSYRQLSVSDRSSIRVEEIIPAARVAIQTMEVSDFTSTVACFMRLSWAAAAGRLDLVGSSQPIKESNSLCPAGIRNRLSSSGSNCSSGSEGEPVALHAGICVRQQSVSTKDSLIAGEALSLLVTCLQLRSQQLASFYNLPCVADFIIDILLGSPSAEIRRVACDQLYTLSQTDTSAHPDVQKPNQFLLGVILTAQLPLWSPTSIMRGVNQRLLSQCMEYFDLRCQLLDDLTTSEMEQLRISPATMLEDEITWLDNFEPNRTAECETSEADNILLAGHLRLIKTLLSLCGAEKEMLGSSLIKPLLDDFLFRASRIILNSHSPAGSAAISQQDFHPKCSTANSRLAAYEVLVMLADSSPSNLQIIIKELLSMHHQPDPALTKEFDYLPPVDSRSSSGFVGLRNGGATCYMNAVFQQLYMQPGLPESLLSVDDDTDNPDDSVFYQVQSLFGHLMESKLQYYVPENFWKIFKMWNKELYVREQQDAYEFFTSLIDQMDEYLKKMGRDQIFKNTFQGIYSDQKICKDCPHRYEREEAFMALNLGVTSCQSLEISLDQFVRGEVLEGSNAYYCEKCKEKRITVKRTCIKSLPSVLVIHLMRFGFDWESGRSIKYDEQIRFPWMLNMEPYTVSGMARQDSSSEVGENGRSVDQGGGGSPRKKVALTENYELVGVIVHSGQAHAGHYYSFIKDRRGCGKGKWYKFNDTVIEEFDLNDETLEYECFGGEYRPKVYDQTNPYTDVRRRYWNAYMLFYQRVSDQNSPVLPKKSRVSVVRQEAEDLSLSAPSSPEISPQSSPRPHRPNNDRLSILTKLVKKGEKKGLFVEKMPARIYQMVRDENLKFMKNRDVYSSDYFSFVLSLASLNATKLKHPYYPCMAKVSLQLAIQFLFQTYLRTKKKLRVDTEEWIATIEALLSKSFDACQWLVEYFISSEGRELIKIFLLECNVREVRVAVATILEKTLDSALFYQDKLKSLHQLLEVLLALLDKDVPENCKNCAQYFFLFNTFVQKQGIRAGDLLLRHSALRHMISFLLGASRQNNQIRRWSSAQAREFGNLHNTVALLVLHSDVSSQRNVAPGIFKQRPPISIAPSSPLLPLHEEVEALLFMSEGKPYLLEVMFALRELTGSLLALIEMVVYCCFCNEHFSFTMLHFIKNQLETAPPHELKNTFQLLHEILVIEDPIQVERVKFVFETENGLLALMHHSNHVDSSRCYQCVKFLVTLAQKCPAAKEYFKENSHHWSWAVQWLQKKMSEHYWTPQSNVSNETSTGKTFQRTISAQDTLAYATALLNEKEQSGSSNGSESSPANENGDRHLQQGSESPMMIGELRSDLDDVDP
Outline: as §1

[4] = target: T3, USP25 (UniProt Q9UHP3)
T3 sequence (whole entry): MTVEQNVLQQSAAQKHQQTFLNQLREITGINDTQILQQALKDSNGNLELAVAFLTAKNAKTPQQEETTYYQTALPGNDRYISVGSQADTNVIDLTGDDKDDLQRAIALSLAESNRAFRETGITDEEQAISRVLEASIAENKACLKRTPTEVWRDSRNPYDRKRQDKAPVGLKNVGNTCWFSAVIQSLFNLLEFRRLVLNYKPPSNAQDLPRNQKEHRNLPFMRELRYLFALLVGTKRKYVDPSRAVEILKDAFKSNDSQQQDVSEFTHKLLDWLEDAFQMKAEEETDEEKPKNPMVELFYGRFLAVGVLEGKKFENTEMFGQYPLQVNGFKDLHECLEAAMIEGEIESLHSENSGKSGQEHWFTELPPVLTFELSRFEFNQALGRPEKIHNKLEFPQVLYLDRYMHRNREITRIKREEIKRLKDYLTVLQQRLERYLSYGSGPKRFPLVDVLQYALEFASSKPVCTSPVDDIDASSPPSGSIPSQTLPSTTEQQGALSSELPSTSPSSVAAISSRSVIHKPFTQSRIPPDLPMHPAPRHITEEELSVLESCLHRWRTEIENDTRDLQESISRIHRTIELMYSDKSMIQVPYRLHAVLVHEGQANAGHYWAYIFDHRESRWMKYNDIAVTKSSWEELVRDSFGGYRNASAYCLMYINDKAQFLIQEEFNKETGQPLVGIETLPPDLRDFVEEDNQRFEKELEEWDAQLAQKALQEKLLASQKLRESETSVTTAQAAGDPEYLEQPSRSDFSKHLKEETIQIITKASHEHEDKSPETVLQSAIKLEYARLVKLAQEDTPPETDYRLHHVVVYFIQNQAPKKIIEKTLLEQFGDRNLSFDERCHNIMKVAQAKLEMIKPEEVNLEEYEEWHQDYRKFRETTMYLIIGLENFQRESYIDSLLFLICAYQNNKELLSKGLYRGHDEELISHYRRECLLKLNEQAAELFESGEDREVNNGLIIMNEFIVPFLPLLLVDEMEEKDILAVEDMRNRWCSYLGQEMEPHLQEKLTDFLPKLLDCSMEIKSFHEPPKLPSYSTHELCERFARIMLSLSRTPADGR
Outline: as §1

[5] = target: T4, USP28 (UniProt Q96RU2)
T4 sequence (whole entry): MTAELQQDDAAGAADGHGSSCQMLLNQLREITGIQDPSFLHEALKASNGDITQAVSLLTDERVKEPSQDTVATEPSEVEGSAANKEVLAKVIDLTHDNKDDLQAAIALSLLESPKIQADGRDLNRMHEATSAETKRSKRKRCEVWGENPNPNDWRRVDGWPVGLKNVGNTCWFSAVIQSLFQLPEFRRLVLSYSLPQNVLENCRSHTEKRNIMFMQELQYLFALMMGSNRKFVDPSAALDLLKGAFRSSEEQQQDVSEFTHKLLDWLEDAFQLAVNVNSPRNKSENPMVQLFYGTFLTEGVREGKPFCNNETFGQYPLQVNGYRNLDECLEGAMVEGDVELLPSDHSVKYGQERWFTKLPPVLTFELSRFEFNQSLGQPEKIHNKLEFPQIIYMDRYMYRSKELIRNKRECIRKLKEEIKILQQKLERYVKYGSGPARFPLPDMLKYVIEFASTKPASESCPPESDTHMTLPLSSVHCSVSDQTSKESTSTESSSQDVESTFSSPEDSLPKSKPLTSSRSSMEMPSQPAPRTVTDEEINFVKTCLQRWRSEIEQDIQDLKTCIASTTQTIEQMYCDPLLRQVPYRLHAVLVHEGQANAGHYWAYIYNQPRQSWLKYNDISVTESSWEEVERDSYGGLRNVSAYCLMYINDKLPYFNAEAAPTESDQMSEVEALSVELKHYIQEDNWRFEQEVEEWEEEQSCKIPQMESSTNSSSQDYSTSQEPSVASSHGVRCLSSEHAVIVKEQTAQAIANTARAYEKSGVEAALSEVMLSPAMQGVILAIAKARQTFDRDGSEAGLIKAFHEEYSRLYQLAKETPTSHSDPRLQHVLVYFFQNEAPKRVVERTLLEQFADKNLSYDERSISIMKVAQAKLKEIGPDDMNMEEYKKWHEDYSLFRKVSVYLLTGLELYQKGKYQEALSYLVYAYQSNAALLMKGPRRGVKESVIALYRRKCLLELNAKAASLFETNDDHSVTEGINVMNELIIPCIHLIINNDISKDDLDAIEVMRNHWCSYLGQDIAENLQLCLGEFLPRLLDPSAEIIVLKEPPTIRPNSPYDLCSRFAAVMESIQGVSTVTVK
Outline: as §1

Measured: log2 ratio of Biotin-Ahx-Ub-VS probe labelling

Cc1cccnc1NC(=O)C1CCN(C(=O)CCl)CC1.Cl
inactive: [1] -0.314 | [2] 0.169 | [3] -0.409 | [4] -0.184 | [5] -0.564
